Screening data (PubChem BioAssay)
LmPK inhibitor = inhibitors of Leishmania mexicana pyruvate kinase; Potency, µM (top dose mostly 57.5 µM), actives largely listed as inhibitors; actives 0.37% (n = 290,000); purified LmPK, Kinase-Glo ATP luminescence, 1 h; active means well fitted curve in the direction sought with a large enough effect; inconclusive means small, poorly fitted or top-dose-only effect, or another doubt; inactive means no such curve, though single readings can be large; an effect the other way counts as inactive or inconclusive
Target sequence (Q27686 whole entry, looked up): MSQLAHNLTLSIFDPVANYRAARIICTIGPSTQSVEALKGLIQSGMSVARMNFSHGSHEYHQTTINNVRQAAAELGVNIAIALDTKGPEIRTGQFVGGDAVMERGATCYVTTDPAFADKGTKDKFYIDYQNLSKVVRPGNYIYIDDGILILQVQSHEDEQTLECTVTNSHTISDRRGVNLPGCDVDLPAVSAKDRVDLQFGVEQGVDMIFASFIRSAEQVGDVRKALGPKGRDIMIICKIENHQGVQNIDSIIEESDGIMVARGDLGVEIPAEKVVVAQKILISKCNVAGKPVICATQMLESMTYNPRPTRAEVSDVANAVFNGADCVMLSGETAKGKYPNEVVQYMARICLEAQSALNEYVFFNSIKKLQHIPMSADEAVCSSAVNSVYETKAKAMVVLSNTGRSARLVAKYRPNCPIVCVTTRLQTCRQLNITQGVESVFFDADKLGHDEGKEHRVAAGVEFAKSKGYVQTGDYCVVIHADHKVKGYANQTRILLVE
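Purified LmPK (0.1 nM) with 0.5 mM PEP and 0.1 mM ADP in imidazole buffer pH 7.2 with MgCl2/KCl, 1 h at room temperature. ATP formed was read by luciferase luminescence and normalized to no-enzyme and uninhibited controls.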
NS1 inh = inhibitors of influenza NS1 protein function | actives 0.4% (n = 270,000) | Potency, µM (series often up to 46.1 µM); further: actives are rising curves; nearly all actives have a fitted effect of over 50% in size
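In this qHTS, NS1 from influenza A is expressed in budding yeast, where it slows growth. Cells are switched from glucose to 2% galactose medium (pH 6.0, -URA), treated with compound, and growth recovery is read at OD600.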
Shiga inhibitor = blocks Shiga toxin action in Vero cells. Vero cells, Shiga toxin protein synthesis inhibition reporter. inhibition, % at 38.7 µM. actives 9.2% (n = 290,000); in the data active means inhibition mostly above about 28%, no sharp cut-off; inactive means mostly below about 43%
SARS PLpro yeast = blocks SARS-CoV papain-like protease in a yeast assay; AID 485353; S. cerevisiae expressing SARS-CoV PLpro, growth rescue; actives 0.19% (n = 330,000); Potency, µM (doses to about 32.9 µM), hits mostly activators; further: nearly all actives have a fitted effect of over 55% in size
Tb PYK inh = blocks Trypanosoma brucei pyruvate kinase; Q57TT1; TbPYK enzyme, Kinase-Glo Plus ATP luminescence, 45 min; Potency, µM (highest dose often 76.8 µM), hits mostly inhibitors; actives 0.12% (n = 410,000); AID 624173; active means well fitted curve in the direction sought with a large enough effect; inconclusive means small, poorly fitted or top-dose-only effect, or another doubt; inactive means no such curve, though single readings can be large; an effect the other way counts as inactive or inconclusive; further: nearly all actives have a fitted effect of over 50% in size
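In this concentration-response screen, enzyme-free wells defined baseline while DMSO plates tracked drift. Each reaction combined TbPYK, substrate, compound and 130 uM ADP for 45 min at room temperature. Kinase-Glo Plus luminescence gave the signal.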
Cycloheximide cs = counter-screen for Shiga toxin inhibitors: cycloheximide protein synthesis inhibition; cell reporter, cycloheximide protein synthesis inhibition counterscreen; max response, %; actives 12% (n = 300,000); AID 2314; in the data active means max response mostly above about 13%, no sharp cut-off; inactive means mostly below about 14%; further: read at 38.3 µM for the half of the compounds with a filed dose
Numbers stand for hits; . = inactive; ? = inconclusive; / = no result given; + = active, no number; [ ] = remark or other dose. The full list was thinned out, with hits kept by preference. Unless noted, the call rests on the fitted dose curve.

SMILES	LmPK inhibitor	NS1 inh	Shiga inhibitor	SARS PLpro yeast	Tb PYK inh	Cycloheximide cs
Cc1ccc(C2c3c(oc4ccc(Cl)cc4c3=O)C(=O)N2CCCN2CCOCC2)o1 (configuration not stated)	.	.	.	.	/	9.5
COc1ccc(CNC(=O)CNC(=O)c2ccc(Br)o2)cc1OC	.	.	.	.	.	.
CCOC(=O)C1CCCN(C(=O)CSc2ccc(Br)cc2)C1 (configuration not stated)	.	.	65	.	?	42
O=Cc1c[nH]c2ccccc12	/	/	.	/	/	.
COc1cccc(-c2cc(C(=O)NCCc3ccc(C)cc3)[nH]n2)c1	/	/	/	/	.	/
Cc1cccc(-n2ncc3c(NCCCn4ccnc4)ncnc32)c1	.	.	74.5	.	.	61.8
CC(Cc1cccs1)NC(=S)Nc1ccc(Cl)c(Cl)c1 (configuration not stated)	.	.	+	/	.	.
O=C(Oc1ccc(-c2cnc3ccccc3n2)cc1)c1ccc(Cl)c([N+](=O)[O-])c1	.	.	48	.	.	37
Cc1cc(C)n(C(=O)/C=C/c2cccs2)n1	.	.	64.4	.	.	28.6
CN(C)c1ccc(/C=C/C(=O)c2cc(Cl)ccc2O)cc1	.	.	.	.	.	.
CCCc1cnc2c(c1SCC(=O)Nc1ccc(C)c(Cl)c1)c(=O)n(C)c(=O)n2C	/	/	/	/	.	/
COc1ccccc1N(CC(=O)Nc1cc(C)on1)S(=O)(=O)c1cccc(C(F)(F)F)c1	/	/	/	.	.	/
COc1cccc(CNc2ccc([N+](=O)[O-])cc2Cl)c1O	.[11.5 µM]	/	.	.	.	39
CC(=O)Nc1ccc(NC(=O)C(Cc2ccccc2)N2Cc3ccccc3C2=O)cc1 (configuration not stated)	/	/	/	/	.	/
COc1ccc(OCCN2C(=O)c3ccccc3C2=O)c([N+](=O)[O-])c1	.	.	62	.	.	96
COc1ccccc1-c1noc(CCC(=O)Nc2ccccc2Cl)n1	.	.	.	.	.	19
O=C1NC(=O)C(=Cc2ccc(-c3ccccc3[N+](=O)[O-])o2)C(=O)N1	.	.	.	.	16µM	.
COCCC(=O)N1CCC(Oc2ccc(C(=O)N(C)C3CCCCC3)cc2)CC1	.	.	/	.	.	12
Cn1c(C(=O)c2ccccc2[N+](=O)[O-])nc2ccccc21	.	.	.	.	.	.
Cc1nn(-c2ccccc2)c(Cl)c1/C=N/NC(=O)c1[nH]ncc1Br	.	.	45	.	.	29
Nc1[nH]c(C(=O)c2ccccc2)c(-c2ccccc2Cl)c1C(=O)c1ccccc1	/	/	/	/	.	/
Cc1ccc2c(n1)sc1c(=O)n(-c3cccc(C(F)(F)F)c3)nnc12	/	/	/	/	.	/
COC(=O)c1ccc(CSc2nccn2C)cc1	.	.	64.7	.	.	52.4
Cc1ccc(-c2nn(Cc3ccccc3)cc2C=O)cc1	.	.	55	.	.	85
CC1CCN(S(=O)(=O)c2cccc(C(=O)NCc3cccs3)c2)CC1	.	.	.	.	.	.
SMILES	LmPK inhibitor	NS1 inh	Shiga inhibitor	SARS PLpro yeast	Tb PYK inh	Cycloheximide cs
CC(C)CC(CC(C)C)=NNC(=O)c1ccc2c(c1)OCO2	.	/	73.7	.	.	51.9
S=C(Nc1ccc(Nc2ccccc2)cc1)NC1CCCCCC1	.	.	.	.	.	.
C=CC[C@H](CC(=O)NCCO)C(=O)N[C@H](COC(=O)[C@H](CC=C)CC(=O)OC(C)(C)C)c1ccccc1	/	/	/	.	.	/
COC(=O)c1ccc(-c2nc3ccccc3o2)cc1	.	.	.	.	/	13
COc1ccccc1N1CCN(Cc2ccc(O)c3ncccc23)CC1	.	.	.	.	.	20.9
O=C(NCCc1ccccc1)c1cnc(Cl)c(Cl)c1	.	.	105.3	.	.	30.9
CC(=O)NC(c1ccc(C(C)C)cc1)c1ccc2cccnc2c1O (configuration not stated)	.	.	.	.	.	.
